Active and inactive are the calls of the source. The call rests on the fitted dose curve.
Details: Ebola virus entry assay, ratio channel readout
For COC(=O)Nc1nc2ccc(C(=O)c3cccs3)cc2[nH]1, the AC50 was 544 nM (active). For CC[C@]1(O)C[C@H]2CN(CCc3c([nH]c4ccccc34)[C@@](C(=O)OC)(c3cc4c(cc3OC)N(C=O)[C@H]3[C@@](O)(C(=O)OC)[C@H](OC(C)=O)[C@]5(CC)C=CCN6CC[C@]43[C@@H]65)C2)C1, the AC50 was 153 nM (active). For Cc1nnc(C(C)C)n1C1C[C@H]2CC[C@@H](C1)N2CC[C@H](NC(=O)C1CCC(F)(F)CC1)c1ccccc1 (stereo not given in full), the outcome was “inactive”. With CO[C@H]1C[C@@H]2CC[C@@H](C)[C@@](O)(O2)C(=O)C(=O)N2CCCC[C@@H]2C(=O)O[C@H]([C@@H](C)C[C@@H]2CC[C@H](O)[C@H](OC)C2)CC(=O)[C@H](C)C=C(C)[C@@H](O)[C@@H](OC)C(=O)[C@H](C)C[C@H](C)C=CC=CC=C1C the outcome was “inactive”. With CCCNCC(O)COc1ccccc1C(=O)CCc1ccccc1 (stereo not given) the outcome was “inactive”. With COC1=CC(=O)C[C@@H](C)[C@]12Oc1c(Cl)c(OC)cc(OC)c1C2=O the outcome was “inactive”. In the case of CC[C@]1(O)C[C@@H]2CN(CCc3c([nH]c4ccccc34)[C@@](C(=O)OC)(c3cc4c(cc3OC)N(C)[C@H]3[C@@](O)(C(=O)OC)[C@H](OC(C)=O)[C@]5(CC)C=CCN6CC[C@]43[C@@H]65)C2)C1, the AC50 is reported as 122 nM (active). In the case of CCN(CC)CCNC(=O)c1c(C)[nH]c(/C=C2\C(=O)Nc3ccc(F)cc32)c1C, the AC50 is reported as 2170 nM (active). In the case of CCCCc1oc2ccc(NS(C)(=O)=O)cc2c1C(=O)c1ccc(OCCCN(CCCC)CCCC)cc1, the AC50 is reported as 3850 nM (active). With CC[C@H]1OC(=O)[C@H](C)[C@@H](O[C@H]2C[C@@](C)(OC)[C@@H](O)[C@H](C)O2)C(C)[C@@H](O[C@@H]2O[C@H](C)C[C@H](N(C)C)[C@@H]2O)[C@](C)(OC)C[C@@H](C)C(=O)[C@H](C)[C@@H](O)[C@]1(C)O (stereo not given in full) the outcome was “inactive”. With CN(C)CCOc1ccc(/C(=C(/CCCl)c2ccccc2)c2ccccc2)cc1 the AC50 was 1090 nM (active). For CCCSc1ccc2nc(NC(=O)OC)[nH]c2c1, the outcome was “inactive”. With CO[C@H]1C[C@@H]2CC[C@@H](C)[C@@](O)(O2)C(=O)C(=O)N2CCCC[C@@H]2C(=O)O[C@H]([C@H](C)C[C@@H]2CC[C@H](OCCO)[C@H](OC)C2)CC(=O)[C@H](C)C=C(C)[C@@H](O)[C@@H](OC)C(=O)[C@H](C)C[C@H](C)C=CC=CC=C1C the outcome was “inactive”. For COC(=O)Nc1nc2ccc(C(=O)c3ccccc3)cc2[nH]1, the outcome was “inactive”. For CCC1=C[C@@H]2CN(C1)Cc1c([nH]c3ccccc13)[C@@](C(=O)OC)(c1cc3c(cc1OC)N(C)[C@H]1[C@@](O)(C(=O)OC)[C@H](OC(C)=O)[C@]4(CC)C=CCN5CC[C@]31[C@@H]54)C2, the AC50 was 86.3 nM (active). With C[C@]12CC[C@@H]3c4ccc(O)cc4C[C@@H](CCCCCCCCCS(=O)CCCC(F)(F)C(F)(F)F)[C@H]3[C@@H]1CC[C@@H]2O (stereo not given in full) the outcome was “inactive”. With C[C@@H]1O[C@@H](O[C@H]2CC[C@@]3(C)[C@H](CC[C@@H]4[C@H]3C[C@@H](O)[C@]3(C)[C@@H](C5=CC(=O)OC5)CC[C@]43O)C2)C[C@H](O)[C@@H]1O[C@H]1C[C@H](O)[C@H](O[C@H]2C[C@H](O)[C@@H](O)[C@@H](C)O2)[C@H](C)O1 (stereo in doubt) the outcome was “inactive”. In the case of CC[C@H]1OC(=O)[C@H](C)[C@@H](O[C@H]2C[C@@](C)(OC)[C@@H](O)[C@H](C)O2)[C@H](C)[C@@H](O[C@@H]2O[C@H](C)C[C@H](N(C)C)[C@@H]2O)[C@](C)(O)C[C@@H](C)CN(C)[C@H](C)[C@@H](O)[C@]1(C)O, the AC50 is reported as 6110 nM (active). With CN1CCN(CCCN2c3ccccc3Sc3ccc(C(F)(F)F)cc32)CC1 the AC50 was 7690 nM (active). In the case of COc1cccc2c1C(=O)c1c(O)c3c(c(O)c1C2=O)C[C@@](O)(C(C)=O)C[C@H]3O[C@H]1C[C@H](N)[C@H](O)[C@H](C)O1, the AC50 is reported as 2730 nM (active).
